{"source": "PubChem BioAssay (Tox21)", "note": "Results filed as inconclusive are left out. Entries that show only a call come without a potency. Unmarked numbers belong to inactive results. Calls of active or inactive are those of the source. Calls come from the whole dose curve; as a rule, active = well fitted cell-killing curve with a large enough effect in the repeat runs; inconclusive = weak or mixed curves, or effect the other way; inactive = flat fitted curve, though single readings scatter. Potency is the fitted concentration of half-maximal effect."}
{"test": "qHTS RealTime-Glo MT Cell Viability Assay in HEK293 cells - 16 hour (AID 1224872); note: nearly all actives have a fitted effect of over 50% in size; for activity change, negative = cytotoxicity: top concentration of the series differs between compounds", "settings": "RealTime-Glo luminescence; series mostly up to 76.8 µM", "excerpt": "National Center for Advancing Translational Sciences [NCATS]\nNIH Chemical Genomics Center [NCGC]\nU.S. Environmental Protection Agency [EPA]\nNational Institutes of Environmental Health Sciences [NIEHS]\nNational Toxicology Program [NTP]\nU.S. Food and Drug Administration [FDA]\nMeasure of cell viability is critical in the cell-base assay. Analysis of cell viability is necessary for the characterization of cell responses to cytotoxic drugs and environmental stress. A RealTime-Glo MT Cell Viability Assay to monitor cell viability in real time of continues cell culture during 40 hours of compound treatment was used to screen Tox21 10K library compounds in Hek293 cells. The RealTime-Glo MT Cell Viability Assay is a nonlytic, homogeneous, bioluminescent method to measure cell viability in real time using a simple, plate-based method. The assay involves adding NanoLuc luciferase and a cell-permeant prosubstrate to cells in culture. Viable cells reduce the proprietary prosubstrate to generate a substrate for NanoLuc luciferase. This substrate diffuses from cells into the surrounding culture medium, where it is rapidly used by the NanoLuc Enzyme to produce a luminescent signal. The signal correlates with the number of viable cells, making the assay well suited for cytotoxicity studies.\nTox21 Assay Protocol Summary:\nThe mixture of Hek293 cell suspension and reagents were dispensed at 600cells/6 ul/well in 1536-well tissue culture treated black solid bottom plates using a Multidrop dispenser. After the assay plates were incubated at a 37 C/5% CO2 incubator for 5 hours, 23 nL of compounds dissolved in DMSO, positive and negative controls was transferred to the assay plate by a pintool work station. The plates were incubated at 37 C for 40 hours. The luminescence intensity were measured at 0h, 8h, 16h, 24h, 32h and 40h time points using ViewLux plate reader during compound treatment."}
{"molecule": "Nc1c(Br)cc([N+](=O)[O-])cc1Br", "Potency": "inactive"}
{"molecule": "C/C=C/C(=O)OCC(C)C", "Potency": "inactive"}
{"molecule": "C/C=C/C(=O)C1=C(C)C=CCC1(C)C", "Potency": "inactive"}
{"molecule": "CSc1ccc(O)cc1C", "Potency": "inactive"}
{"molecule": "C=CC(C)(C)O", "Potency": "inactive"}
{"molecule": "COc1cccc(-c2ccc(/C=C\\CN3CCCCCC3)cc2Cl)c1", "Potency": "43.4 µM (active)"}
{"molecule": "CCCCCCCCCCCCS(=O)(=O)Cl", "activity change, negative = cytotoxicity": "11.1% [at 15.8 µM]"}
{"molecule": "CCCCCCCCCC[N+](C)(CCCCCCCCCC)CCC[Si](OC)(OC)OC", "Potency": "27.5 µM (active)"}
{"molecule": "CC(CC(C)(C)C)CC(C)(C)CC(C)(C)C", "note": "(stereo not given)", "Potency": "inactive"}
{"molecule": "COC(=O)c1ccc([N+](=O)[O-])cc1", "Potency": "inactive"}
{"molecule": "O=C1OC(=O)c2cc(-c3ccc4c(c3)C(=O)OC4=O)ccc21", "Potency": "inactive"}
{"molecule": "Cc1cccc(C)c1C", "Potency": "inactive"}
{"molecule": "O=C1C=CC(=O)N1c1cccc(N2C(=O)C=CC2=O)c1", "Potency": "12.3 µM (active)"}
{"molecule": "NC(=O)c1ccccc1Cl", "Potency": "inactive"}
{"molecule": "CCCCNc1ccc(NCCCC)c2c1C(=O)c1ccccc1C2=O", "activity change, negative = cytotoxicity": "9.94% [at 15.8 µM]"}
{"molecule": "Nc1ccc2c(S(=O)(=O)O)cccc2c1S(=O)(=O)O", "Potency": "inactive"}
{"molecule": "O=C1CCCCCCCCCCCCCC1", "Potency": "inactive"}
{"molecule": "NCc1cccc(C2CCN(C(=O)c3ccc(C#Cc4ccccc4F)o3)CC2)c1", "Potency": "49 µM (active)"}
{"molecule": "CCC1(C)C(=O)N(Cl)C(=O)N1Cl", "note": "(stereo not given)", "Potency": "inactive"}
{"molecule": "Nc1cc([N+](=O)[O-])ccc1Cl", "Potency": "inactive"}
{"molecule": "CSc1nnc(C(C)(C)C)c(=O)[nH]1", "Potency": "inactive"}
{"molecule": "O=c1cc[nH]cc1", "Potency": "inactive"}
{"molecule": "C=CCc1cc(S(=O)(=O)c2ccc(O)c(CC=C)c2)ccc1O", "Potency": "27.5 µM (active)"}
{"molecule": "CCN(CC)c1ccc(C=O)c(O)c1", "Potency": "inactive"}
{"molecule": "CCC(=O)OC/C=C(\\C)CCC=C(C)C", "Potency": "inactive"}
{"molecule": "CN(C/C=C/c1ccccc1)Cc1cccc2ccccc12", "Potency": "inactive"}
{"molecule": "O=C(c1ccccc1)c1ccc(Cl)cc1", "Potency": "inactive"}
{"molecule": "Nc1ccc(Cl)c([N+](=O)[O-])c1", "Potency": "inactive"}
{"molecule": "CCCCCCCCOC(=O)c1cc(O)c(O)c(O)c1", "Potency": "6.92 µM (active)"}
{"molecule": "C=Cc1ccc(O)c(OC)c1", "Potency": "inactive"}
{"molecule": "CCN(CC)c1ccc(N=Nc2ccccc2)cc1", "Potency": "49 µM (active)"}
{"molecule": "CCc1c(C)cc(N)c(CC)c1N", "Potency": "inactive"}
{"molecule": "Cc1ccc2n[nH]nc2c1", "Potency": "inactive"}
{"molecule": "CC(C)(C)c1cc(CCC(=O)OCCSCCOC(=O)CCc2cc(C(C)(C)C)c(O)c(C(C)(C)C)c2)cc(C(C)(C)C)c1O", "Potency": "inactive"}
{"molecule": "CCC(C)(C)c1ccc(CC(C)CN2C[C@@H](C)O[C@@H](C)C2)cc1", "note": "(stereo not given in full)", "Potency": "inactive"}
{"molecule": "CO[Si](OC)(c1ccccc1)c1ccccc1", "Potency": "inactive"}
{"molecule": "O=C(O)C[C@H](O)C[C@H](O)/C=C/c1c(C2CC2)nc2ccccc2c1-c1ccc(F)cc1", "activity change, negative = cytotoxicity": "7.11% [at 15.8 µM]"}
{"molecule": "CCCOC(=O)c1ccc(O)cc1", "Potency": "49 µM (active)"}
{"molecule": "ClC(c1ccccc1)(c1ccccc1)c1ccccc1", "Potency": "inactive"}
{"molecule": "C=Cc1ccncc1", "Potency": "inactive"}
